# From paper PMC7862700, “An all-to-all approach to the identification of sequence-specific readers for epigenetic DNA modifications on cytosine”
# Assays:
# Test in all cases: DAPPL (digital affinity profiling via proximity ligation, sequencing); 10 mM Tris-HCl pH 7.5, 50 mM NaCl, 1 mM DTT, 4% glycerol, room temperature, 30 min; GST-TFs on glutathione beads, 16-mer random dsDNA library, 0.1% formaldehyde crosslink after washing; high values mean tight binding
# FLI1 = biological target: T1, FLI1 (Homo sapiens, UniProt Q01543 1-452); conditions: protein: recombinant; tags: N-terminal GST; dsDNA, one strand shown
# T1 sequence: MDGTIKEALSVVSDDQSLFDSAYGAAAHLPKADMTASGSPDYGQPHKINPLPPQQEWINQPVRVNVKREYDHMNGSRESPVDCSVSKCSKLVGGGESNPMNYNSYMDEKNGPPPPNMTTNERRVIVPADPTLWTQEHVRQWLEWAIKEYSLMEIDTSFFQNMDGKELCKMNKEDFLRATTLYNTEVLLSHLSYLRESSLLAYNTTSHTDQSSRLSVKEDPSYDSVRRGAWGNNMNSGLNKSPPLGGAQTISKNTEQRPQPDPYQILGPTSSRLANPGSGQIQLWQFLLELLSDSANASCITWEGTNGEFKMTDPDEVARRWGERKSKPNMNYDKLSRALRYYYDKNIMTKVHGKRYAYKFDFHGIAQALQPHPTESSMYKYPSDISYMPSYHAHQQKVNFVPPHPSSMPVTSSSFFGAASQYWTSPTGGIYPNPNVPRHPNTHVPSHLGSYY
# In short: (§1)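 Binding signal is defined as a hexamer's read frequency for one factor over its frequency for the tag-only sample. To obtain reads, GST-fused human transcription factors were expressed in yeast, captured on glutathione beads, barcoded with DNA and pooled with that sample. Pools met 200 nmole of a 16-mer random double-stranded DNA library in Tris/NaCl/DTT/glycerol buffer for 30 min at room temperature before washing, 0.1% formaldehyde crosslinking, proximity ligation (BsaI/T4 ligase, 1 h, 37 °C), PCR and Illumina NextSeq500 sequencing.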
# ELK1 = biological target: T2, ELK1 (Homo sapiens, UniProt P19419 1-428); conditions: protein: recombinant; tags: N-terminal GST; dsDNA, one strand shown
# T2 sequence: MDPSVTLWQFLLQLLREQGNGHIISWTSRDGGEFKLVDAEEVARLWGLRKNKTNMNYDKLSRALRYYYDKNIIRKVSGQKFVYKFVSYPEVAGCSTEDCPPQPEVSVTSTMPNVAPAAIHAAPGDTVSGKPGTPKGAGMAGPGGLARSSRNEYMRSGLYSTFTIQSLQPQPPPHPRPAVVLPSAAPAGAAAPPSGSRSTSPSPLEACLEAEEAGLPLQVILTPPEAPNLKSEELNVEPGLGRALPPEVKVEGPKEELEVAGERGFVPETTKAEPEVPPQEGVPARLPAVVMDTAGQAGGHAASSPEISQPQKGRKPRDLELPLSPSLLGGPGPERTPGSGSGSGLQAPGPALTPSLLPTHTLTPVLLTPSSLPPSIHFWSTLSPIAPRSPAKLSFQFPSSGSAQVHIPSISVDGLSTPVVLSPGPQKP
# In short: as §1
# GABPA = biological target: T3, GABPA (Homo sapiens, UniProt Q06546 1-454); conditions: protein: recombinant; tags: N-terminal GST; dsDNA, one strand shown
# T3 sequence: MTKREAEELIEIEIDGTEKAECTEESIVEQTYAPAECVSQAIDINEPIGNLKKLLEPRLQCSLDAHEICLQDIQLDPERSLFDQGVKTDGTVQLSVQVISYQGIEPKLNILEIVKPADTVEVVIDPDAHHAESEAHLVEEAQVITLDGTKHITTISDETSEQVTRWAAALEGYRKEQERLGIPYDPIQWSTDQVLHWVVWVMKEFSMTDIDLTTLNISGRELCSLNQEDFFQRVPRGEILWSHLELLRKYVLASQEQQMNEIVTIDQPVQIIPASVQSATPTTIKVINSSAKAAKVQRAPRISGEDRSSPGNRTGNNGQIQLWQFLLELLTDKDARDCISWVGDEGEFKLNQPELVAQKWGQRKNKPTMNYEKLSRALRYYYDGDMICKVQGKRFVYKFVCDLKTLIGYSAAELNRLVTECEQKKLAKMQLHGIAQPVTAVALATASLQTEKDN
# In short: as §1
# ERG = biological target: T4, ERG (Homo sapiens, UniProt P11308 1-479); conditions: protein: recombinant; tags: N-terminal GST; dsDNA, one strand shown
# T4 sequence: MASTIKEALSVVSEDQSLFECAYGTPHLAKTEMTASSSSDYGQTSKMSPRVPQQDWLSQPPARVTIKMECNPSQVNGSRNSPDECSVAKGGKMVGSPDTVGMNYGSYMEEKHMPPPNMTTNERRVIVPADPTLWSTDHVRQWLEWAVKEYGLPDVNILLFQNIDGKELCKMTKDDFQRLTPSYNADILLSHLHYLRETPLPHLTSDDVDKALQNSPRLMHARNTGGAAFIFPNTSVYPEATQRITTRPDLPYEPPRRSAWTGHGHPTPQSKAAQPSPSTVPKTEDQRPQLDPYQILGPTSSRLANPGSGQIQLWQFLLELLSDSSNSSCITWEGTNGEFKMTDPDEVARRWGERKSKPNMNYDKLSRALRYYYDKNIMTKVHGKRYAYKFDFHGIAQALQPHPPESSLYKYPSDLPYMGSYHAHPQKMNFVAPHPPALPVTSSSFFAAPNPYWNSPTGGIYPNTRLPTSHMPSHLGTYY
# In short: as §1
# ELF1 = ELF1 (Homo sapiens, UniProt P32519 1-619); conditions: protein: recombinant; tags: N-terminal GST; dsDNA, one strand shown
# In short: as §1
# EHF = biological target: T5, EHF (Homo sapiens, UniProt Q9NZC4 1-300); conditions: protein: recombinant; tags: N-terminal GST; dsDNA, one strand shown
# T5 sequence: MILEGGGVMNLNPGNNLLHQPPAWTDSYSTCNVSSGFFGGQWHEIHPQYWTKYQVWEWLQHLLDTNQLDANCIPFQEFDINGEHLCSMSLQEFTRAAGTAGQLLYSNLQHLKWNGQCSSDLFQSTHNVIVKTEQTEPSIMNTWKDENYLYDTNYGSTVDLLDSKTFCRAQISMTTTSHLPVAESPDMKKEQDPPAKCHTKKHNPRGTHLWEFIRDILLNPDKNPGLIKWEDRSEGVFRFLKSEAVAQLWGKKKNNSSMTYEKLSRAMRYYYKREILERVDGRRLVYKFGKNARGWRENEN
# In short: as §1
# SPI1 = SPI1 (Homo sapiens, UniProt P17947 1-270); conditions: protein: recombinant; tags: N-terminal GST; dsDNA, one strand shown
# In short: as §1
# SPIB = SPIB (Homo sapiens, UniProt Q01892 1-262); conditions: protein: recombinant; tags: N-terminal GST; dsDNA, one strand shown
# In short: as §1
# ELK3 = biological target: T6, ELK3 (Homo sapiens, UniProt P41970 1-407); conditions: protein: recombinant; tags: N-terminal GST; dsDNA, one strand shown
# T6 sequence: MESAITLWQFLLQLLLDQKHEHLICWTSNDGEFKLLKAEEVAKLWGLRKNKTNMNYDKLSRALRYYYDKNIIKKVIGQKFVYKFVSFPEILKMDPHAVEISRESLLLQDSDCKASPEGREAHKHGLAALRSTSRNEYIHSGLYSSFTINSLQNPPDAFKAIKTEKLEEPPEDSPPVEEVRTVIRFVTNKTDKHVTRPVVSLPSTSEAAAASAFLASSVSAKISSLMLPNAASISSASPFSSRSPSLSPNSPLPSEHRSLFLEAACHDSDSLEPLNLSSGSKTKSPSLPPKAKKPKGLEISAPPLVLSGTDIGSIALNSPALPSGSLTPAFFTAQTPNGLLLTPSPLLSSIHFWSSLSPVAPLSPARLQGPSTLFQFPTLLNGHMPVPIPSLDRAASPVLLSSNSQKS
# In short: as §1
# FEV = biological target: T7, FEV (Homo sapiens, UniProt Q99581 1-238); conditions: protein: recombinant; tags: N-terminal GST; dsDNA, one strand shown
# T7 sequence: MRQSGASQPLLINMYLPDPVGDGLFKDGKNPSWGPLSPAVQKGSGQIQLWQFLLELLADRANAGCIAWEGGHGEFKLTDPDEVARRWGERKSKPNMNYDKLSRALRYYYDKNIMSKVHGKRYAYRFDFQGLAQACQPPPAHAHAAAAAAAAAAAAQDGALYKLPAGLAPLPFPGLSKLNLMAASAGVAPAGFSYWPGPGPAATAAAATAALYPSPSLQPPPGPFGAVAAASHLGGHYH
# In short: as §1
# ETV5 = ETV5 (Homo sapiens, UniProt P41161 1-510); conditions: protein: recombinant; tags: N-terminal GST; dsDNA, one strand shown
# In short: as §1
# HSF1 = HSF1 (Homo sapiens, UniProt Q00613 1-529); conditions: protein: recombinant; tags: N-terminal GST; chain copies: 3; dsDNA, one strand shown
# In short: as §1
# SPIC = biological target: T8, SPIC (Homo sapiens, UniProt Q8N5J4 1-248); conditions: protein: recombinant; tags: N-terminal GST; dsDNA, one strand shown
# T8 sequence: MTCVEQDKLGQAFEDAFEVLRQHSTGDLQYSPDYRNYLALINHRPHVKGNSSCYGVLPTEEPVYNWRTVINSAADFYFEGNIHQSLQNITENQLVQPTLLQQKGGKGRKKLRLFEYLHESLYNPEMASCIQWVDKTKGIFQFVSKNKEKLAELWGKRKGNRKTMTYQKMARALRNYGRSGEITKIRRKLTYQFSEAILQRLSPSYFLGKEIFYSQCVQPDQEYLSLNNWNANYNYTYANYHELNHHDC
# In short: as §1
# ELF4 = ELF4 (Homo sapiens, UniProt Q99607 1-663); conditions: protein: recombinant; tags: N-terminal GST; dsDNA, one strand shown
# In short: as §1
# ELK4 = biological target: T9, ELK4 (Homo sapiens, UniProt P28324-2 1-405); conditions: protein: recombinant; tags: N-terminal GST; dsDNA, one strand shown
# T9 sequence: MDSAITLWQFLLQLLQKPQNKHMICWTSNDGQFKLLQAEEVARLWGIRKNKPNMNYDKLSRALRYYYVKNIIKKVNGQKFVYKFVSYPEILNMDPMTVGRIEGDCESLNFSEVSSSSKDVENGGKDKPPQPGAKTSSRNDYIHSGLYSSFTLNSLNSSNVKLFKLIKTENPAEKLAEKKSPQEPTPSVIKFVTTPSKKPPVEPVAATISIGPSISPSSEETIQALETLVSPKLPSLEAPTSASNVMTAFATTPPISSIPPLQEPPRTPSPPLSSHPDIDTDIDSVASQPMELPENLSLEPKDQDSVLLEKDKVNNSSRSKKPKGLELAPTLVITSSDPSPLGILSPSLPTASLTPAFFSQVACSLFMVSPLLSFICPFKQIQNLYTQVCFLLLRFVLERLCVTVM
# In short: as §1
# ETV2 = biological target: T10, ETV2 (Homo sapiens, UniProt O00321 1-342); conditions: protein: recombinant; tags: N-terminal GST; dsDNA, one strand shown
# T10 sequence: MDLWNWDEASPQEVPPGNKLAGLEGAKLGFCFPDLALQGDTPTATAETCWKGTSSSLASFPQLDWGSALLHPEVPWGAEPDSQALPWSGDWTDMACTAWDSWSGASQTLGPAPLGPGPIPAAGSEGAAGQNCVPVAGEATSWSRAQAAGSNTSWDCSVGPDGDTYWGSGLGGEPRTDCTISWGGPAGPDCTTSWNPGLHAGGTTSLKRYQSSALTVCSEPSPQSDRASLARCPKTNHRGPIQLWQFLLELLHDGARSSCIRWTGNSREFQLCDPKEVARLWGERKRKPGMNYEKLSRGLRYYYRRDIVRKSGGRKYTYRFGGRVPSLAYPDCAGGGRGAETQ
# In short: as §1
# ELF3 = biological target: T11, ELF3 (Homo sapiens, UniProt P78545 1-371); conditions: protein: recombinant; tags: N-terminal GST; dsDNA, one strand shown
# T11 sequence: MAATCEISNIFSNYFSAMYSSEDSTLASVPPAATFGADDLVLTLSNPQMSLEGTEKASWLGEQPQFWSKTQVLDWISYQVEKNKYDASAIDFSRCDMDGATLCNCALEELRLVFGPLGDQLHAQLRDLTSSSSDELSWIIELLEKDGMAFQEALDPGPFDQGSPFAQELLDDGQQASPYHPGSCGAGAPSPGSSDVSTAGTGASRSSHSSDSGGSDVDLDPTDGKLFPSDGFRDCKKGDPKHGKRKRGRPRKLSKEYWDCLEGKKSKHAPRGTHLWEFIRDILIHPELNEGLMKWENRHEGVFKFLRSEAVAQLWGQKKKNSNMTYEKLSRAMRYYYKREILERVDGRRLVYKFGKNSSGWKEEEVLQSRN
# In short: as §1
# CRX = CRX (Homo sapiens, UniProt O43186 1-299); conditions: protein: recombinant; tags: N-terminal GST; dsDNA, one strand shown
# In short: as §1
# ETV1 = ETV1 (Homo sapiens, UniProt P50549 1-477); conditions: protein: recombinant; tags: N-terminal GST; dsDNA, one strand shown
# In short: as §1
# Sequence of ELF1 (P32519 whole entry): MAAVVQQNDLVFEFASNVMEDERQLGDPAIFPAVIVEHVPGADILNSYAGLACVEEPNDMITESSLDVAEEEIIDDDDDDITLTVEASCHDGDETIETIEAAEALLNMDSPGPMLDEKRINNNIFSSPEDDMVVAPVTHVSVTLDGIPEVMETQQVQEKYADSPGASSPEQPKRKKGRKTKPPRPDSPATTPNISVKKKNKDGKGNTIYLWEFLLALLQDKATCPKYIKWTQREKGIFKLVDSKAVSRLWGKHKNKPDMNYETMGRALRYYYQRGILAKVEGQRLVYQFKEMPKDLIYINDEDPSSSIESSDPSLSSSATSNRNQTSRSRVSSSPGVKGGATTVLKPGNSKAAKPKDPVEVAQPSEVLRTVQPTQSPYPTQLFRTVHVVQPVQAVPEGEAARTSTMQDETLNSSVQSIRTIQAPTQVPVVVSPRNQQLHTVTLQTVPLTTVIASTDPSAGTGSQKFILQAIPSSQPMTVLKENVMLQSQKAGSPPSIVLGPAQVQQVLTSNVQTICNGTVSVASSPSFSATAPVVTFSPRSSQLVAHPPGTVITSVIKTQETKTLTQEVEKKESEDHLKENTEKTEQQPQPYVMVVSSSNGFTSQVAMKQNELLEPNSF
# Sequence of ETV1 (P50549 whole entry): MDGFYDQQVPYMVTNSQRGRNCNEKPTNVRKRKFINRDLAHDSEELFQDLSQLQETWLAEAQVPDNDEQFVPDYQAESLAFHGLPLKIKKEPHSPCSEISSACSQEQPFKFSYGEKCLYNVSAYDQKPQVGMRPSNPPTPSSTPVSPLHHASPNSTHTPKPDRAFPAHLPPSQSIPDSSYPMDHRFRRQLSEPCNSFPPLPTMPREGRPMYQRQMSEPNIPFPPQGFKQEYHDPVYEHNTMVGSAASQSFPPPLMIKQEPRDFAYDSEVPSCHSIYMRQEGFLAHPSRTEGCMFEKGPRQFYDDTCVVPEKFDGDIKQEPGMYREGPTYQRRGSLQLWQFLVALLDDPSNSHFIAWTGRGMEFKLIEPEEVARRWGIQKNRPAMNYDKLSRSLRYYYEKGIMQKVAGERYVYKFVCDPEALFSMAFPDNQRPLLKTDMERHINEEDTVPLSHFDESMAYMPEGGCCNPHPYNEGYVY
# Sequence of SPIB (Q01892 whole entry): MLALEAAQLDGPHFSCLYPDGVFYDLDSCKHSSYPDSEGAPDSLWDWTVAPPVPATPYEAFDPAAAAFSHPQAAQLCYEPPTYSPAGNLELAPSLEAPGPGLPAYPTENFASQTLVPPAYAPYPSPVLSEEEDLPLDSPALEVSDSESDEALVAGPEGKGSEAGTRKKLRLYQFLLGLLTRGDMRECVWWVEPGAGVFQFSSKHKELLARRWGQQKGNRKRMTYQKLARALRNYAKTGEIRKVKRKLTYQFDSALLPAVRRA
# Sequence of ELF4 (Q99607 whole entry): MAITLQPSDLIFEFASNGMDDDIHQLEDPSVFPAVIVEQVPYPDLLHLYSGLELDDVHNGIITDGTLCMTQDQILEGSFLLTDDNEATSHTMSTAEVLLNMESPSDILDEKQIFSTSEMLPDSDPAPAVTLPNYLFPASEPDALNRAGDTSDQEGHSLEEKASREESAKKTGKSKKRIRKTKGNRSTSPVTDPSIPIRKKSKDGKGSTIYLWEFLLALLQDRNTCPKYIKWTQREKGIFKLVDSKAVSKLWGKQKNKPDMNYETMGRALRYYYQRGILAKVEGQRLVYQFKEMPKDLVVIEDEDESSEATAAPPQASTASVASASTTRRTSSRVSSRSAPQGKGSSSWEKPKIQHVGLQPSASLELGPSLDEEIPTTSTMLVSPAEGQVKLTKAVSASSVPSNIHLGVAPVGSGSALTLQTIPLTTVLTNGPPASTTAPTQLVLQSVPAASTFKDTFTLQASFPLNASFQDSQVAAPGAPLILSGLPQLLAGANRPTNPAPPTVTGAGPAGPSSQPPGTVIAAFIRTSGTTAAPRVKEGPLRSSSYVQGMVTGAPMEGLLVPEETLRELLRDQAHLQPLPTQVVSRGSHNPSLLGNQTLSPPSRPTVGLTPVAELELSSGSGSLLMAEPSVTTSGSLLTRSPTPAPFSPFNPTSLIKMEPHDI
# Sequence of HSF1 (Q00613 whole entry): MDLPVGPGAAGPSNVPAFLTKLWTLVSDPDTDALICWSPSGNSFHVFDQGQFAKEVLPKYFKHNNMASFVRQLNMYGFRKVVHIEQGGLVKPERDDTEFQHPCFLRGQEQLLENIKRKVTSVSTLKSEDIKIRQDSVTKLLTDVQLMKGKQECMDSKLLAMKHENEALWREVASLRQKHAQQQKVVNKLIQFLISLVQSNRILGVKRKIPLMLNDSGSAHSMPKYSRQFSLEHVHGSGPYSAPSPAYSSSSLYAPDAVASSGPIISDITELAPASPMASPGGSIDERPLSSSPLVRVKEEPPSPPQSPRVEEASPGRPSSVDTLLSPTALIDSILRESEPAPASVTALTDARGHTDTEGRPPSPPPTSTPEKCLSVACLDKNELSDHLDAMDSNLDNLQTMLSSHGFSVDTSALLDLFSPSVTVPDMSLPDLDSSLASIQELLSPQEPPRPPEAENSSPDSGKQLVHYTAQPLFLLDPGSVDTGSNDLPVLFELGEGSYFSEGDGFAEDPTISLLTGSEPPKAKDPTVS
# Sequence of ETV5 (P41161 whole entry): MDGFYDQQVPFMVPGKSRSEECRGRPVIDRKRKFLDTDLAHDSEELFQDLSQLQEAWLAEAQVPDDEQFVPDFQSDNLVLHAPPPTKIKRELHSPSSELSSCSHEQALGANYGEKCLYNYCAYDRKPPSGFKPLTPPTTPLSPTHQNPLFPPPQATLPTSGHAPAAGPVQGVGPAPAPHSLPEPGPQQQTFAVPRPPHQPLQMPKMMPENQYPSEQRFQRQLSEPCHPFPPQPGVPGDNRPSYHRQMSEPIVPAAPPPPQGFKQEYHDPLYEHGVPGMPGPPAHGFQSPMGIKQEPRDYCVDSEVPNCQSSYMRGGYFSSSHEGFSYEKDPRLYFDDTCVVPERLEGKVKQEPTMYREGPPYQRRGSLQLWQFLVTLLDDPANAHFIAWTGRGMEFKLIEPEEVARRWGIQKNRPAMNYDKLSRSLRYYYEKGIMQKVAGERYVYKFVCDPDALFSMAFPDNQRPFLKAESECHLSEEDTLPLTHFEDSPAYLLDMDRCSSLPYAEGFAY
# Sequence of CRX (O43186 whole entry): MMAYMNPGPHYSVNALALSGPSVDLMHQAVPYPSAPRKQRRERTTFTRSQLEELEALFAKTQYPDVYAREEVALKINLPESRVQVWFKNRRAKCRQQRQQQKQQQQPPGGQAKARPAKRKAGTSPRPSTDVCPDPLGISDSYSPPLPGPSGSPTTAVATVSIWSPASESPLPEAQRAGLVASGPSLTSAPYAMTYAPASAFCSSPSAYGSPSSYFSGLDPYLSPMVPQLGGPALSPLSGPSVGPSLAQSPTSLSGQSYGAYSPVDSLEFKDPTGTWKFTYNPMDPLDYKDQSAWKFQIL
sequence,measurement,setting,value
AAATCT,binding signal,FLI1,"1.28 fold enrichment (6-mer frequency, TF over GST control)"
same,binding signal,ELK1,"1.21 fold enrichment (6-mer frequency, TF over GST control)"
same,binding signal,GABPA,"1.23 fold enrichment (6-mer frequency, TF over GST control)"
same,binding signal,ERG,"1.31 fold enrichment (6-mer frequency, TF over GST control)"
same,binding signal,ELF1,"1.3 fold enrichment (6-mer frequency, TF over GST control)"
same,binding signal,EHF,"1.2 fold enrichment (6-mer frequency, TF over GST control)"
same,binding signal,SPI1,"1.14 fold enrichment (6-mer frequency, TF over GST control)"
same,binding signal,SPIB,"1.29 fold enrichment (6-mer frequency, TF over GST control)"
same,binding signal,ELK3,"1.22 fold enrichment (6-mer frequency, TF over GST control)"
same,binding signal,FEV,"1.29 fold enrichment (6-mer frequency, TF over GST control)"
same,binding signal,ETV5,"1.31 fold enrichment (6-mer frequency, TF over GST control)"
same,binding signal,HSF1,"1.75 fold enrichment (6-mer frequency, TF over GST control)"
same,binding signal,SPIC,"1.39 fold enrichment (6-mer frequency, TF over GST control)"
same,binding signal,ELF4,"1.34 fold enrichment (6-mer frequency, TF over GST control)"
same,binding signal,ELK4,"1.25 fold enrichment (6-mer frequency, TF over GST control)"
same,binding signal,ETV2,"1.24 fold enrichment (6-mer frequency, TF over GST control)"
same,binding signal,ELF3,"1.25 fold enrichment (6-mer frequency, TF over GST control)"
same,binding signal,CRX,"2.03 fold enrichment (6-mer frequency, TF over GST control)"
same,binding signal,ETV1,"1.35 fold enrichment (6-mer frequency, TF over GST control)"
